In PubChem BioAssay (EPA / NIEHS) one finds outcome and AC50 data, which are given here for 34 molecules.

The source made the active and inactive calls. The calls were made as follows: active = hit-call score of the fitted dose curve at least 0.9, where 1 is the maximum; inactive = score below 0.9.

The first assay can be described thus: ATG_TA_CIS: Attagene CIS-FACTORIAL HepG2 Assay for human TA Basal Promoter (AID 2282964). The following applies: HepG2 Attagene CIS-factorial TA basal promoter reporter; actives raise or lower the signal. In outline:
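Transient MRTU transfection of HepG2 preceded 24 h compound exposure. Reporter mRNA levels were then read by RT-PCR with capillary electrophoresis, and this background-control endpoint was fitted bidirectionally to DMSO.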
Turning to `O=C(O)c1snc(Cl)c1Cl`, the molecule was classed as inactive.
Same read-out and setting: for `NCCOCCO` the value was “inactive”.
Usually AC50 stands for the midpoint of the concentration-response curve, whichever way the signal moves. For the molecule `CC(=O)O[C@]1(C(C)=O)CC[C@H]2[C@@H]3C[C@H](C)C4=CC(=O)CC[C@]4(C)[C@H]3CC[C@@]21C`, the AC50 is 42.4 µM (active).
Take `COc1cccc(OC)c1`: the molecule was classed as inactive.
On the same count and under the same terms, for `C=C(C)C(=O)OCCOC(=O)CC(C)=O` the value was “inactive”.

A short description of another assay: ATG_TCF_b_cat_CIS: Attagene CIS-FACTORIAL HepG2 Assay for human T-Cell-Factor with beta-catenin (TCF/b-cat) (AID 2282965). To be noted: HepG2 TCF/beta-catenin cis-reporter transcription, actives raise or lower the signal. The essentials:
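Using capillary electrophoresis as the read-out, labelled reporter cDNA fragments from transiently transfected HepG2 were sized and quantified. Exposure lasted 24 hours; activity in either direction was referenced to DMSO.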
Consider `O=C1O[C@@H]2[C@@H](O)[C@H](O)O[C@@H]2[C@H]1O`, for which the molecule was classed as inactive.
As for `NCCCN1CCOCC1`, the result was inactive.
Consider `CCCCCCCCCCCCCC(=O)O`, for which the molecule was called inactive.
The same measure, in the same setting: for `CCCC(=O)C(C)=O` the value was “inactive”.
Still for that read-out and setting: for `COC(=O)c1ccc(C)cc1` the value was “inactive”; for `CNC(=O)Oc1ccc2c(c1)[C@]1(C)CCN(C)[C@@H]1N2C`, “inactive”; for `BrC1CCC(Br)C(Br)CCC(Br)C(Br)CCC1Br` (centres undefined), “inactive”.
Regarding `CC1CCC(C(C)(C)O)CC1` (centres undefined), the call was inactive.
Still for that read-out and setting: for `CC1CCC2CC1C2(C)C` (centres undefined) the value was “inactive”; for `CCCC(=O)c1cc(O)c(O)cc1O`, “inactive”.
Still for that read-out and setting: for `COC(=O)C1=C(C)NC(C)=C(C(=O)OCCN(C)Cc2ccccc2)C1c1cccc([N+](=O)[O-])c1` (centres undefined) the value was “inactive”.
In the case of `C[Si](O[Si](C)(C)C)O[Si](C)(C)C`, the call was inactive.
On the same count and under the same terms, for `C=CCOC(=O)CCC1CCCCC1` the value was “inactive”; for `O=Cc1ccc(F)cc1`, “inactive”; for `O=C(O)CCCCCCCCCCC(=O)O`, “inactive”.
Still for that read-out and setting: for `CC1=CCC2C(C1)C2(C)C` (centres undefined) the value was “inactive”.
Still for that read-out and setting: for `COC(C(=O)O)c1ccccc1` (centres undefined) the value was “inactive”.
Consider `OCc1cccnc1`, for which the outcome was inactive.
Same read-out and setting: for `COc1ccc(OC)c(OC)c1` the value was “inactive”; for `CC(C)(Oc1ccc(CCNC(=O)c2ccc(Cl)cc2)cc1)C(=O)O`, “inactive”; for `Nc1ccc(F)c([N+](=O)[O-])c1`, “inactive”.
Still for that read-out and setting: for `CC(CC(C)(C)C)CC(C)(C)CC(C)(C)C` (centres undefined) the value was “inactive”; for `Cc1cccc(C)c1C`, “inactive”.
With `Cc1c(N(C)C)c(=O)n(-c2ccccc2)n1C`, the molecule was classed as inactive.
For the molecule `CC(C)=CCC[C@H](C)CC=O`, the molecule was called inactive.
The same measure, in the same setting: for `O=C1c2ccccc2C(=O)N1SC1CCCCC1` the value was “inactive”; for `CCCCC/C=C/C=C/C=O`, “inactive”; for `CCCCNC(=O)NS(=O)(=O)c1ccc(C)cc1`, “inactive”.
Same read-out and setting: for `CC(=O)C(C)=O` the value was “inactive”.
As to `O=C(O)c1snc(Cl)c1Cl`, the AC50 was 167 µM (active).
As to `NCCOCCO`, the outcome was inactive.
For the molecule `CC(=O)O[C@]1(C(C)=O)CC[C@H]2[C@@H]3C[C@H](C)C4=CC(=O)CC[C@]4(C)[C@H]3CC[C@@]21C`, the molecule was classed as inactive.
For the molecule `COc1cccc(OC)c1`, the molecule was called inactive.
Still for that read-out and setting: for `C=C(C)C(=O)OCCOC(=O)CC(C)=O` the value was “inactive”.
